In PMC7862700, “An all-to-all approach to the identification of sequence-specific readers for epigenetic DNA modifications on cytosine”:

Tests used:
Experiment in all cases: DAPPL (digital affinity profiling via proximity ligation, sequencing); 10 mM Tris-HCl pH 7.5, 50 mM NaCl, 1 mM DTT, 4% glycerol, room temperature, 30 min; GST-TFs on glutathione beads, 16-mer random dsDNA library, 0.1% formaldehyde crosslink after washing; high values mean tight binding
FLI1 = biological target: T1, FLI1 (Homo sapiens, UniProt Q01543 1-452); conditions: protein: recombinant; tags: N-terminal GST; dsDNA, one strand shown
T1 sequence: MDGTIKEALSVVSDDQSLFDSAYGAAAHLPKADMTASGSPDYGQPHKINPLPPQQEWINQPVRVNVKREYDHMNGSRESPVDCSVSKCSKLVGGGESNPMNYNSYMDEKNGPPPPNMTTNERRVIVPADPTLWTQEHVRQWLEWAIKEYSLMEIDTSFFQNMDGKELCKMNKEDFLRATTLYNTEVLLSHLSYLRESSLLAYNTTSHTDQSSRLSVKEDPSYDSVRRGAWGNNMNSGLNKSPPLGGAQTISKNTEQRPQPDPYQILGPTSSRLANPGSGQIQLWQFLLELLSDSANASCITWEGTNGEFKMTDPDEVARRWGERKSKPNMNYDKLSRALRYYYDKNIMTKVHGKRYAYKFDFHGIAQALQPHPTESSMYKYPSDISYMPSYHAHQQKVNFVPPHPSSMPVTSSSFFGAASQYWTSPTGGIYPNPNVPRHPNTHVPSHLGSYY
How it was run: (§1)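 Pools of DNA-barcoded human transcription factors, expressed in yeast as GST fusions on glutathione beads and combined with a tag-only sample, were incubated with 200 nmole of a 16-mer random double-stranded DNA library. Incubation took 30 min at room temperature in Tris/NaCl/DTT/glycerol buffer and was followed by washing, 0.1% formaldehyde crosslinking, proximity ligation (BsaI/T4 ligase, 1 h, 37 °C), PCR amplification and sequencing on an Illumina NextSeq500. Binding signal is the ratio of a hexamer's read frequency for a factor to its frequency for the tag-only sample.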

ELK1 = biological target: T2, ELK1 (Homo sapiens, UniProt P19419 1-428); conditions: protein: recombinant; tags: N-terminal GST; dsDNA, one strand shown
T2 sequence: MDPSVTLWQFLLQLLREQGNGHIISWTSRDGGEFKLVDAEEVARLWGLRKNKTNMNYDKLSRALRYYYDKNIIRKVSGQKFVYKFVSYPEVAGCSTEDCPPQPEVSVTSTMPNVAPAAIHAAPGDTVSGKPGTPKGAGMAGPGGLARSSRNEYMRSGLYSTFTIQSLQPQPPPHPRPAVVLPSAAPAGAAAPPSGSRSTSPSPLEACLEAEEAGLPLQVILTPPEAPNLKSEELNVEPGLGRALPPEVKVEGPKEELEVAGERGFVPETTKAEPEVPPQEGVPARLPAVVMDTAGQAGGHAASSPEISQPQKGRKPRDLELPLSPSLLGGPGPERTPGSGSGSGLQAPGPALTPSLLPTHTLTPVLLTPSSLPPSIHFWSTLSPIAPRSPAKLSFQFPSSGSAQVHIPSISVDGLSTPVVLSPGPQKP
How it was run: as §1

GABPA = biological target: T3, GABPA (Homo sapiens, UniProt Q06546 1-454); conditions: protein: recombinant; tags: N-terminal GST; dsDNA, one strand shown
T3 sequence: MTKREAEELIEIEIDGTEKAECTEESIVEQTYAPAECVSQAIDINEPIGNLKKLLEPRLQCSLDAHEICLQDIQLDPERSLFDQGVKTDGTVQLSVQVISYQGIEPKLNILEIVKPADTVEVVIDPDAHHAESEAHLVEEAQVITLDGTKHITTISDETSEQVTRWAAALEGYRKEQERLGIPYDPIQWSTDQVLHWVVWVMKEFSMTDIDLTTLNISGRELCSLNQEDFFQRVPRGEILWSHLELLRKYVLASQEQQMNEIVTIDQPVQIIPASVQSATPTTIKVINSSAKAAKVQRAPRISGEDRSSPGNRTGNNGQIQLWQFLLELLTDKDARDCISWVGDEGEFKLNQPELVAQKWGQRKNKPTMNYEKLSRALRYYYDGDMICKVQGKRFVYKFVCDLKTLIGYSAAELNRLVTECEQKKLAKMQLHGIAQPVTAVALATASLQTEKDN
How it was run: as §1

ERG = biological target: T4, ERG (Homo sapiens, UniProt P11308 1-479); conditions: protein: recombinant; tags: N-terminal GST; dsDNA, one strand shown
T4 sequence: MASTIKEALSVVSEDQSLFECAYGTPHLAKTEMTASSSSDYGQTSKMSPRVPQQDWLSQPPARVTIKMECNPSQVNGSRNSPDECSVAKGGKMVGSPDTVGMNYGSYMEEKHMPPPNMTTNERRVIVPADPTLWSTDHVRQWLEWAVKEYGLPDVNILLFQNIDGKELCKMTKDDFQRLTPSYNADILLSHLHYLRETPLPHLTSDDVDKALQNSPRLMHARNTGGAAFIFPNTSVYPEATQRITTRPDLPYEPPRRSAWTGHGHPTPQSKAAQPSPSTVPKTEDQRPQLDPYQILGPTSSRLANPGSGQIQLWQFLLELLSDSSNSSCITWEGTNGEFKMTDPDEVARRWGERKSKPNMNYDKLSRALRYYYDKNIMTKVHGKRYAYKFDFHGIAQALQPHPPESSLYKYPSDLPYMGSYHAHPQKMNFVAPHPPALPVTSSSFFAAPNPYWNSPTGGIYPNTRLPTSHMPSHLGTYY
How it was run: as §1

ELF1 = ELF1 (Homo sapiens, UniProt P32519 1-619); conditions: protein: recombinant; tags: N-terminal GST; dsDNA, one strand shown
Sequence of ELF1 (P32519 whole entry): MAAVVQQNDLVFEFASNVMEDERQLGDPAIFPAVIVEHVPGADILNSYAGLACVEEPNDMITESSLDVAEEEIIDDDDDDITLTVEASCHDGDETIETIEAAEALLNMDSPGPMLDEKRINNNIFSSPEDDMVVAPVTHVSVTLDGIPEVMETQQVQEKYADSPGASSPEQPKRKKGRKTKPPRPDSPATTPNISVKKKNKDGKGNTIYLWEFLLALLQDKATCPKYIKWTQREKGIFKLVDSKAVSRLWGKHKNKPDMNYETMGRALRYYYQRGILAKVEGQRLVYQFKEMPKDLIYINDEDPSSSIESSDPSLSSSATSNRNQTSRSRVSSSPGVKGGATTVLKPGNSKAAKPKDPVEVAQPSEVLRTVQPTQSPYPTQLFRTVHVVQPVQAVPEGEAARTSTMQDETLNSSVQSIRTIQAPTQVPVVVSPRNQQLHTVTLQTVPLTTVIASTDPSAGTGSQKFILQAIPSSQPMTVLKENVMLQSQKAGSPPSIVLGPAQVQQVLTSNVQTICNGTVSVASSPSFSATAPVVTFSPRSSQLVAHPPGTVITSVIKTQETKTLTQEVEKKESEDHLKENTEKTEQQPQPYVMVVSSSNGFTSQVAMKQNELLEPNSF
How it was run: as §1

EHF = biological target: T5, EHF (Homo sapiens, UniProt Q9NZC4 1-300); conditions: protein: recombinant; tags: N-terminal GST; dsDNA, one strand shown
T5 sequence: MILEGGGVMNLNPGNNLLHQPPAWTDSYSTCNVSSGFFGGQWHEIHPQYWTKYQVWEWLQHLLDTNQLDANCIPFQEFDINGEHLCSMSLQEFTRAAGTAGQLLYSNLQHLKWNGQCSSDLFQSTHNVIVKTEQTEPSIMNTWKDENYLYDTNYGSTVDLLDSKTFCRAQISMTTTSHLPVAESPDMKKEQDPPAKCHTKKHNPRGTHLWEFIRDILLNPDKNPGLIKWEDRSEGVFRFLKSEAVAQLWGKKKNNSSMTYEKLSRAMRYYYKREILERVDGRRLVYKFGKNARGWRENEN
How it was run: as §1

SPI1 = SPI1 (Homo sapiens, UniProt P17947 1-270); conditions: protein: recombinant; tags: N-terminal GST; dsDNA, one strand shown
How it was run: as §1

SPIB = SPIB (Homo sapiens, UniProt Q01892 1-262); conditions: protein: recombinant; tags: N-terminal GST; dsDNA, one strand shown
Sequence of SPIB (Q01892 whole entry): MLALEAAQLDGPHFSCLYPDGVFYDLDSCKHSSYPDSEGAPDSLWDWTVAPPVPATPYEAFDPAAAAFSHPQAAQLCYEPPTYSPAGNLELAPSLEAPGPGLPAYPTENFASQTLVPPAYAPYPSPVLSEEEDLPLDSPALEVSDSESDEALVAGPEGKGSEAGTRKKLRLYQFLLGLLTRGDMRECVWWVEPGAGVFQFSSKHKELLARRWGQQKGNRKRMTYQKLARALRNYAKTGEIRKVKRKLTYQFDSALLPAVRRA
How it was run: as §1

ELK3 = biological target: T6, ELK3 (Homo sapiens, UniProt P41970 1-407); conditions: protein: recombinant; tags: N-terminal GST; dsDNA, one strand shown
T6 sequence: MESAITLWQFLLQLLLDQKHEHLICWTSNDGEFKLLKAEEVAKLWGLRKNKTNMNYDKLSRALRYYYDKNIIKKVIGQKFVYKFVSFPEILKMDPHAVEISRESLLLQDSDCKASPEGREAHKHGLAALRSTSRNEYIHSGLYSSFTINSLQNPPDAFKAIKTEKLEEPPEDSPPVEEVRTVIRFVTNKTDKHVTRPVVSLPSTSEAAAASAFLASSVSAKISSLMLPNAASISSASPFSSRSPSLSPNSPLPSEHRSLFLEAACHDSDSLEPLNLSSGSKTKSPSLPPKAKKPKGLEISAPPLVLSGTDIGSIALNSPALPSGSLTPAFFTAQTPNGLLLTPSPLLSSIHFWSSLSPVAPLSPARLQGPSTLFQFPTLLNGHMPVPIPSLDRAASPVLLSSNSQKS
How it was run: as §1

FEV = biological target: T7, FEV (Homo sapiens, UniProt Q99581 1-238); conditions: protein: recombinant; tags: N-terminal GST; dsDNA, one strand shown
T7 sequence: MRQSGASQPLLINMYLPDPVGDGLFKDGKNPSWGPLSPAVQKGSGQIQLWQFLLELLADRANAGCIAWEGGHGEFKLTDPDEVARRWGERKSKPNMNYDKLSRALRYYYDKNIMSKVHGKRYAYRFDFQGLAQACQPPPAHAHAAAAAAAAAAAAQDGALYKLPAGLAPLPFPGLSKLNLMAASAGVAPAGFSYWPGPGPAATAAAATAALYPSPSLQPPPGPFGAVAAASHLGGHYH
How it was run: as §1

ETV5 = ETV5 (Homo sapiens, UniProt P41161 1-510); conditions: protein: recombinant; tags: N-terminal GST; dsDNA, one strand shown
Sequence of ETV5 (P41161 whole entry): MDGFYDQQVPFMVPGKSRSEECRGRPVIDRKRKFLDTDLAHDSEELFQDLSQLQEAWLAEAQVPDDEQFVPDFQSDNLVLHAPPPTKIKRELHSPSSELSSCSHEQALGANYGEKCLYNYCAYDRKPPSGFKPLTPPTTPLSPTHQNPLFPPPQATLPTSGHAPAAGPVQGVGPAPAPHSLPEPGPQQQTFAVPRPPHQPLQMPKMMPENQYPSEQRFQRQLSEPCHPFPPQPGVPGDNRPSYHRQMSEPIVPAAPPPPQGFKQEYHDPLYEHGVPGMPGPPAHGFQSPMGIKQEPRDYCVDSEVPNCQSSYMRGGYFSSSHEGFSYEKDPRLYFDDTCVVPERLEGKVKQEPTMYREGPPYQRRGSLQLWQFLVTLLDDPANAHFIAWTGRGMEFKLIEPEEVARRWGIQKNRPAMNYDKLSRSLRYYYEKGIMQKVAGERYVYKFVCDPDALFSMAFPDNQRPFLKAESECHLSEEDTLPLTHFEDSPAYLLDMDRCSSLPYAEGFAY
How it was run: as §1

HSF1 = HSF1 (Homo sapiens, UniProt Q00613 1-529); conditions: protein: recombinant; tags: N-terminal GST; chain copies: 3; dsDNA, one strand shown
Sequence of HSF1 (Q00613 whole entry): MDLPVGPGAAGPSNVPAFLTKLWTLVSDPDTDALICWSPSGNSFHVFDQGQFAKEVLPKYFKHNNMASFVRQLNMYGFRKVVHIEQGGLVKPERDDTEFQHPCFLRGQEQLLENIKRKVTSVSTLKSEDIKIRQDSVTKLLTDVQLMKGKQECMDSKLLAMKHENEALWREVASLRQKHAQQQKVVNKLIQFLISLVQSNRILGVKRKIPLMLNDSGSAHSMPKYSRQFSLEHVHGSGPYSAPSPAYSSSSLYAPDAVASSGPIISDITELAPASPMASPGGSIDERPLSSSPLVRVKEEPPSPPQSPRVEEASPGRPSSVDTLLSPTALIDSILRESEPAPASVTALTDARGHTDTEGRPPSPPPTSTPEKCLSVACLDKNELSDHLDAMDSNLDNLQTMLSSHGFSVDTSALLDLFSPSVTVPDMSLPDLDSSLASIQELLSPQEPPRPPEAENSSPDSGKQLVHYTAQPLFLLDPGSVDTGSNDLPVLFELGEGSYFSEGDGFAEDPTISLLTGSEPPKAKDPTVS
How it was run: as §1

SPIC = biological target: T8, SPIC (Homo sapiens, UniProt Q8N5J4 1-248); conditions: protein: recombinant; tags: N-terminal GST; dsDNA, one strand shown
T8 sequence: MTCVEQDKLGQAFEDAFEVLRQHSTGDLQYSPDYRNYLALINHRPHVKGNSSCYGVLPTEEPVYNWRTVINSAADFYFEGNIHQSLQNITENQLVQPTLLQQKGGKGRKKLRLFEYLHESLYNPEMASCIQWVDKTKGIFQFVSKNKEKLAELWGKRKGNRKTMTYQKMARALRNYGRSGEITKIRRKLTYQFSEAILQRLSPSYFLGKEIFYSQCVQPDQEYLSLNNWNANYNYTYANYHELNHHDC
How it was run: as §1

ELF4 = ELF4 (Homo sapiens, UniProt Q99607 1-663); conditions: protein: recombinant; tags: N-terminal GST; dsDNA, one strand shown
Sequence of ELF4 (Q99607 whole entry): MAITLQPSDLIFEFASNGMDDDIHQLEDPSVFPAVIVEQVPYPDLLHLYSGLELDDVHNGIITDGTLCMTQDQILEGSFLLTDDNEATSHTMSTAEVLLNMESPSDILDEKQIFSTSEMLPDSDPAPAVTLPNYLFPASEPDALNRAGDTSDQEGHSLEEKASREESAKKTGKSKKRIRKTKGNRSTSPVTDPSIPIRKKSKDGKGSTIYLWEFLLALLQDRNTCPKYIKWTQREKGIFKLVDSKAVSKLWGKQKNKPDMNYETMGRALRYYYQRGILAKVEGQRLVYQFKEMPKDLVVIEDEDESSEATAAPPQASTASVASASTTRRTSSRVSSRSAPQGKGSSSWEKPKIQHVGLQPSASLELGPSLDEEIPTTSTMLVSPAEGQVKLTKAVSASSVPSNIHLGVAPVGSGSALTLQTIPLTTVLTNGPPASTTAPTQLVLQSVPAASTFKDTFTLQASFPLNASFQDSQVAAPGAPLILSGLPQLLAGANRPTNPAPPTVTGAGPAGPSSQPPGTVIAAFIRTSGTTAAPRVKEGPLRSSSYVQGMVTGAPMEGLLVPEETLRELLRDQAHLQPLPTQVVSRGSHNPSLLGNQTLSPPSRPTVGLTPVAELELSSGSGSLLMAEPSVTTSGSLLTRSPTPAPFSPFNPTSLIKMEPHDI
How it was run: as §1

ELK4 = biological target: T9, ELK4 (Homo sapiens, UniProt P28324-2 1-405); conditions: protein: recombinant; tags: N-terminal GST; dsDNA, one strand shown
T9 sequence: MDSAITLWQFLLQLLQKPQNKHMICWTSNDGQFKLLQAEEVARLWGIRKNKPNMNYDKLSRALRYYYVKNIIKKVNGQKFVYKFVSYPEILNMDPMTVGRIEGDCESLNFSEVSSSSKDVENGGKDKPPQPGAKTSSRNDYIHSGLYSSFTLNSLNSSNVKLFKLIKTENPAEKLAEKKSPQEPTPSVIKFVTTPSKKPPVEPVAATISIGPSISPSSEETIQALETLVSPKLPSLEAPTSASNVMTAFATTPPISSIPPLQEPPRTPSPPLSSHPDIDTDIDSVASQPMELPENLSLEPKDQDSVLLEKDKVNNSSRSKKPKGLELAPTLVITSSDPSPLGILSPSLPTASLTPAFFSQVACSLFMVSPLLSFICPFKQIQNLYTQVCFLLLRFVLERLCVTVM
How it was run: as §1

ETV2 = biological target: T10, ETV2 (Homo sapiens, UniProt O00321 1-342); conditions: protein: recombinant; tags: N-terminal GST; dsDNA, one strand shown
T10 sequence: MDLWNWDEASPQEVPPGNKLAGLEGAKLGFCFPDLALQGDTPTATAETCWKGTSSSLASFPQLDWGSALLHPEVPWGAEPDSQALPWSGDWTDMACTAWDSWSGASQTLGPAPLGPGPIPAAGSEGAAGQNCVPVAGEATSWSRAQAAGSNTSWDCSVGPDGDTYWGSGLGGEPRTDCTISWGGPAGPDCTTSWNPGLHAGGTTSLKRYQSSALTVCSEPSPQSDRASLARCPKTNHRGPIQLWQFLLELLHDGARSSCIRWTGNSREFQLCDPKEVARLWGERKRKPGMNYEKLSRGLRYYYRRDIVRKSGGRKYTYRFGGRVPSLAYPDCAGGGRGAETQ
How it was run: as §1

ELF3 = biological target: T11, ELF3 (Homo sapiens, UniProt P78545 1-371); conditions: protein: recombinant; tags: N-terminal GST; dsDNA, one strand shown
T11 sequence: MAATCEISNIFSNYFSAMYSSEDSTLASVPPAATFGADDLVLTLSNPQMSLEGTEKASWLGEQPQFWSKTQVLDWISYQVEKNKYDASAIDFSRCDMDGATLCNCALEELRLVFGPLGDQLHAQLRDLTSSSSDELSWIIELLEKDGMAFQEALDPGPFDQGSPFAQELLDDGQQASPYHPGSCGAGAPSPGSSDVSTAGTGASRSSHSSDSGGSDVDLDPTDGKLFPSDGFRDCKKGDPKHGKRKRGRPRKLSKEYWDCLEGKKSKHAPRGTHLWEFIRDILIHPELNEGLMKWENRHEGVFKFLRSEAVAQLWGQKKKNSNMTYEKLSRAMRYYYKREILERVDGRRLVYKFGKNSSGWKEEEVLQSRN
How it was run: as §1

CRX = CRX (Homo sapiens, UniProt O43186 1-299); conditions: protein: recombinant; tags: N-terminal GST; dsDNA, one strand shown
Sequence of CRX (O43186 whole entry): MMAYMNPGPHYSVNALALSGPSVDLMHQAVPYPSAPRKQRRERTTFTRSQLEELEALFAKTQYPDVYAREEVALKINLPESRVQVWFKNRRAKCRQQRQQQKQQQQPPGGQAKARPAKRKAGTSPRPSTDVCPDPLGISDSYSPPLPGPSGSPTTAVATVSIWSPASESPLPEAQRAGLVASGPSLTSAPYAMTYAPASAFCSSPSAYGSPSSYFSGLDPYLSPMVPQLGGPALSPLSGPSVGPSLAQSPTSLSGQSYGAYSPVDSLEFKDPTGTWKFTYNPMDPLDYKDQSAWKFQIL
How it was run: as §1

ETV1 = ETV1 (Homo sapiens, UniProt P50549 1-477); conditions: protein: recombinant; tags: N-terminal GST; dsDNA, one strand shown
Sequence of ETV1 (P50549 whole entry): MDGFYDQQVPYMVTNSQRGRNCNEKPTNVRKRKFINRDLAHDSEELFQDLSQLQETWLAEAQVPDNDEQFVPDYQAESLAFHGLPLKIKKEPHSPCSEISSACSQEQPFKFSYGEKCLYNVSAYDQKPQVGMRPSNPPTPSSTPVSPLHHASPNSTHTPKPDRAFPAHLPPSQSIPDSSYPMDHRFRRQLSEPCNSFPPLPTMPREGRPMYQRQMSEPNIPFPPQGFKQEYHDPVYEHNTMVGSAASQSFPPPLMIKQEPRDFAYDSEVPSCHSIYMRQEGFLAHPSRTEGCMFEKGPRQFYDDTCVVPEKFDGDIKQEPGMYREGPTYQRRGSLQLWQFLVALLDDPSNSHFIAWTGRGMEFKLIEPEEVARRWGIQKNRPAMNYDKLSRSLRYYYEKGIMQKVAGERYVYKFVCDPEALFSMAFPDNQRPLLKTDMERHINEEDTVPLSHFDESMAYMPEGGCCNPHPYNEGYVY
How it was run: as §1

## CAATAA
FLI1
  binding signal: 1.12 fold enrichment (6-mer frequency, TF over GST control)
ELK1
  binding signal: 1.07 fold enrichment (6-mer frequency, TF over GST control)
GABPA
  binding signal: 1.25 fold enrichment (6-mer frequency, TF over GST control)
ERG
  binding signal: 1.13 fold enrichment (6-mer frequency, TF over GST control)
ELF1
  binding signal: 1.13 fold enrichment (6-mer frequency, TF over GST control)
EHF
  binding signal: 1.15 fold enrichment (6-mer frequency, TF over GST control)
SPI1
  binding signal: 1.14 fold enrichment (6-mer frequency, TF over GST control)
SPIB
  binding signal: 1.11 fold enrichment (6-mer frequency, TF over GST control)
ELK3
  binding signal: 1.2 fold enrichment (6-mer frequency, TF over GST control)
FEV
  binding signal: 1.1 fold enrichment (6-mer frequency, TF over GST control)
ETV5
  binding signal: 1.14 fold enrichment (6-mer frequency, TF over GST control)
HSF1
  binding signal: 1.24 fold enrichment (6-mer frequency, TF over GST control)
SPIC
  binding signal: 1.2 fold enrichment (6-mer frequency, TF over GST control)
ELF4
  binding signal: 1.16 fold enrichment (6-mer frequency, TF over GST control)
ELK4
  binding signal: 1.14 fold enrichment (6-mer frequency, TF over GST control)
ETV2
  binding signal: 1.14 fold enrichment (6-mer frequency, TF over GST control)
ELF3
  binding signal: 1.27 fold enrichment (6-mer frequency, TF over GST control)
CRX
  binding signal: 1.46 fold enrichment (6-mer frequency, TF over GST control)
ETV1
  binding signal: 1.11 fold enrichment (6-mer frequency, TF over GST control)
